# Reference: PubChem BioAssay (NCATS)
# Inconclusive results are not listed. Values without a mark were called inactive. Calls follow the shape of the full dose curve.
# Target: Thyroid hormone receptor beta (Homo sapiens) (UniProt P10828)
# Test: qHTS assay for small molecule agonists of thyroid hormone receptor beta signaling (AID 588545)
# Details: TR-UAS-bla GripTite HEK 293, beta-lactamase ratio, agonist mode, 18 h; series mostly up to 76.7 µM; activation: at the top concentration
# Description: NIH Chemical Genomics Center [NCGC]
# U.S. Environmental Protection Agency [EPA]
# National Institutes of Environmental Health Sciences [NIEHS]
# National Toxicology Program [NTP]
# Thyroid hormone receptor (TR) belongs to nuclear hormone receptor superfamily. There are two subtypes for TR: TR-alpha and TR-beta. TR-beta plays a major role in regulating plasma cholesterol levels and it mediates the biological activities of thyroid hormone. Screening environmental chemicals on TR-beta signaling will provide important information for the mechanism of compound action.
# NCGC Assay Protocol Summary
# Using a beta-lactamase reporter-gene under control of the TR response element, a cell-based assay [GeneBLAzer TR-UAS-bla-GripTite assay developed by Invitrogen] was used to measure TR-beta signaling in agonist mode. TR-UAS-bla-GripTite HEK 293 cells were used with assay medium containing 2% charcoal/dextran FBS, 0.1 mM NEAA and 1 mM sodium pyruvate. The assay was performed in clear bottom black Greiner 1536-well plates. T3 was used as a positive control in the screen. Library compounds were measured for their ability to stimulate the reporter gene activity. Compounds were screened in a titration series in 1536-well format. The fluorescence intensity (405 nm excitation, 460/530 nm emission) was measured using an EnVision plate reader. Data was normalized relative to T3 control (10 nM, 100%), and DMSO only wells (basal, 0%). Concentration-response titration points for each compound were fitted to the Hill equation yielding concentrations of half-maximal stimulation (EC50) and maximal response (efficacy) values.
# qHTS protocol for TR-beta beta-lactamase assay in agonist mode
# [Step] [Parameter] [Value] [Description]
# 1. Reagent; 6 uL; 2500 cells/well
# 2. Incubation; 37 C for 4 hrs
# - Dose response; start 3.8 uM, 1:3 dilutions, duplicates in first column
# - Two columns of each 10 and 0.4 nM (finals) concentrations.
# 5. Incubation; 37 C for 18 hrs
# 6. Detection reagent; 1 uL of CCF4-dye
# 7. Incubation; RT for 2 hrs
# 8. Detection; Fluorescence; Envision plate reader
# Thyroid hormone receptor beta (Homo sapiens), sequence (P10828 whole entry, looked up): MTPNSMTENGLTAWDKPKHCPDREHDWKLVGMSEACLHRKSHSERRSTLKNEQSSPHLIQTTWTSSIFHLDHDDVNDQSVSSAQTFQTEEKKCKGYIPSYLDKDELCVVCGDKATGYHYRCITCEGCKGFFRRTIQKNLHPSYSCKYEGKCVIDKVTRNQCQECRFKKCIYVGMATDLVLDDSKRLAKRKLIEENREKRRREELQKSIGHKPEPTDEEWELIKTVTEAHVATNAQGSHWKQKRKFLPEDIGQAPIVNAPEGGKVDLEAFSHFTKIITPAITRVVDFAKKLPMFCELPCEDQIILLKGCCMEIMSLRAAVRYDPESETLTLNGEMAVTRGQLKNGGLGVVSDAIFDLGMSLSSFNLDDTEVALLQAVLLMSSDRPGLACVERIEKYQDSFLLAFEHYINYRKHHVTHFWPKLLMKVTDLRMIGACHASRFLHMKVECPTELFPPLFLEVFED
row,Compound,activation
1,CCCCOCCOCCOCCO,-7.39%
2,CC1COCc2cc3c(cc21)C(C)(C)C(C)C3(C)C (stereo not given),-2.2%
3,CC(Cl)(Cl)C(=O)OCCOc1cc(Cl)c(Cl)cc1Cl,-8.81%
4,CC1(C)C(=O)N(Cl)C(=O)N1Cl,-5.39%
5,CC/C=C\CCOC(=O)c1ccccc1O,-5.07%
6,CC(C)(C)c1ccc(O)c(C(C)(C)C)c1,-15.9%
7,CCCCCCCCCCCCCCN(C)C,-16.1%
8,C=CC(=O)OCCOc1ccccc1,-0.142%
9,CCCCC(CC)COC(=O)c1ccc(C(=O)OCC(CC)CCCC)cc1 (stereo not given),0%
10,C=C(C)C(=O)OCCOC(=O)C(=C)C,-3.5%
11,C=CCCCCCCCCCC,-0.223%
12,O=C(O)c1ccc(C(=O)O)c(C(=O)O)c1,-8.32%
13,CCCCCCCCCC(=O)OC,-6.35%
14,CCCCCCC(O)CCCCCCCCCCC(=O)OC (stereo not given),-8.63%
15,CC1(C)CC(NCCCCCCNC2CC(C)(C)NC(C)(C)C2)CC(C)(C)N1,-7.51%
16,CCCCCCCC/C=C\CCCCCCCCCCCCC,13.3%
17,C=C[Si](OCCOC)(OCCOC)OCCOC,1.08%
18,C=C(C)C(=O)OCCN(C)C,-0.407%
19,CCCCC(CC)C(=O)OCCOCCOCCOC(=O)C(CC)CCCC (stereo not given),-1.28%
20,c1ccc2cc3ccccc3cc2c1,-1.95%

row,Compound,activation
1,CC(C)c1ccc2cc(C(C)C)ccc2c1,-7.33%
2,O=S(=O)(O)c1ccc(N=Nc2c(O)ccc3cc(S(=O)(=O)O)ccc23)cc1,-12.1%
3,CCCCOCCOCCOC(=O)CCCCC(=O)OCCOCCOCCCC,-2.81%
4,OC1CCC(C2CCCCC2)CC1 (stereo not given),-0.733%
5,Oc1ccc2ccccc2c1N=Nc1ccccc1,2.2%
6,CCCN(CCC)c1c([N+](=O)[O-])cc(C(F)(F)F)c(N)c1[N+](=O)[O-],-6.59%
7,CCCCCCCCCC(C)=O,1.44%
8,NCCCCCCCCCCCC(=O)O,-2.38%
9,CCOC(=O)CC(O)(CC(=O)OCC)C(=O)OCC,1.83%
10,COC(=O)CSc1cc(N=c2sc(=O)n3n2CCCC3)c(F)cc1Cl,16.4%
11,C=C(C)C(=O)OCCCCCCCCCCCCCCCC,-3.66%
12,OCCC(F)(F)C(F)(F)C(F)(F)C(F)(F)C(F)(F)C(F)(F)C(F)(F)C(F)(F)F,1.75%
13,C=CCOc1nc(OCC=C)nc(OCC=C)n1,-1.04%
14,Cc1c(Cl)cccc1Cl,-2.2%
15,CC(C)CCCCOC(=O)c1ccccc1C(=O)OCCCCC(C)C,-1.49%
16,C=Cc1ccccc1Br,-7.53%
17,CCCC/C=C/CCCCO,-0.366%
18,O=C(Cl)c1ccc(C(=O)Cl)cc1,-0.528%
19,O=[N+]([O-])c1ccc(O)cc1C(F)(F)F,-6.39%
20,CCCCCCCCCCCCCCC(=O)OC,-5.45%
